We go through five molecules from PubChem BioAssay (EPA / NIEHS).

Read-out in test [1]: Interleukin-8 (IL8), CXCL8 (gene 3576)
The test is described as follows: BSK_CASM3C_IL8: BioMAP Diversity Plus: CASM3C Assay for Interleukin-8 (IL8) Biomarker Activity (AID 2283042).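 Also: IL-8 protein level quantified by ELISA.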 The settings on record: primary human coronary artery smooth muscle cells; actives raise or lower the signal.

Read-out in test [2]: Human Leukocyte Antigen - DR isotype (HLADR), HLA-DRA (gene 3122)
Nature of the test: BSK_CASM3C_HLADR: BioMAP Diversity Plus: CASM3C Assay for Human Leukocyte Antigen - DR isotype (HLADR) Biomarker Activity (AID 2283043).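 Also: cell-surface HLA-DR protein level quantified by ELISA.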 Conditions: primary human coronary artery smooth muscle cells; actives raise or lower the signal.

Read-out in test [3]: Macrophage colony-stimulating factor (MCSF), CSF1 (gene 1435)
Nature of the test: BSK_CASM3C_MCSF: BioMAP Diversity Plus: CASM3C Assay for Macrophage colony-stimulating factor (MCSF) Biomarker Activity (AID 2283044).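 Also: M-CSF protein amount quantified by ELISA after 24 h exposure.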 Conditions: primary human coronary artery smooth muscle cells; actives raise or lower the signal.

Read-out in test [4]: Low-density lipoprotein receptor (LDLR), LDLR (gene 3949)
The test is described as follows: BSK_CASM3C_LDLR: BioMAP Diversity Plus: CASM3C Assay for Low-density lipoprotein receptor (LDLR) Biomarker Activity (AID 2283045).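 Also: LDLR protein level on the cell surface quantified by ELISA.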 The settings on record: primary human coronary artery smooth muscle cells; actives raise or lower the signal.

Read-out in test [5]: Monocyte Chemoattractant Protein-1 (MCP1), CCL2 (gene 6347)
Nature of the test: BSK_CASM3C_MCP1: BioMAP Diversity Plus: CASM3C Assay for Monocyte Chemoattractant Protein-1 (MCP1) Biomarker Activity (AID 2283046).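 Also: MCP-1 level quantified by ELISA 24 h after dosing.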 Conditions: primary human coronary artery smooth muscle cells; actives raise or lower the signal.

A short description of test [6]: BSK_CASM3C_Proliferation: Cell Proliferation Assessment in the BioMAP Diversity Plus: CASM3C Assay (AID 2283047).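 Also: sulforhodamine B total protein stain as relative cell number at 560 nm; sub-confluent cells exposed 48 h before staining; fitted both ways against DMSO so gain or loss of cell number.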 The settings on record: primary human coronary artery smooth muscle cells.
Read-out in test [7]: Monokine induced gamma interferon (MIG), CXCL9 (gene 4283)
The test is described as follows: BSK_CASM3C_MIG: BioMAP Diversity Plus: CASM3C Assay for Monokine induced gamma interferon (MIG) Biomarker Activity (AID 2283048).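 Also: MIG protein level measured by ELISA.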 The settings on record: primary human coronary artery smooth muscle cells; actives raise or lower the signal.

Read-out in test [8]: serum amyloid A (SAA), SAA1 (gene 6288)
The test is described as follows: BSK_CASM3C_SAA: BioMAP Diversity Plus: CASM3C Assay for serum amyloid A (SAA) Biomarker Activity (AID 2283049).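 Also: SAA protein level quantified by ELISA.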 The settings on record: primary human coronary artery smooth muscle cells; actives raise or lower the signal.

The nature of test [9]: BSK_CASM3C_SRB: Viability Assessment in the BioMAP Diversity Plus: CASM3C Assay (AID 2283050).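 Also: total protein by SRB staining as cytotoxicity measure in parallel cultures; cells exposed to compound for 24 h.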 The settings on record: primary human coronary artery smooth muscle cells.
Read-out in test [10]: Thrombomodulin, THBD (gene 7056)
The test is described as follows: BSK_CASM3C_Thrombomodulin: BioMAP Diversity Plus: CASM3C Assay for Thrombomodulin Biomarker Activity (AID 2283051).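 Also: thrombomodulin protein level measured by ELISA 24 h after dosing.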 The settings on record: primary human coronary artery smooth muscle cells; actives raise or lower the signal.

Read-out in test [11]: Tissue Factor, F3 (gene 2152)
The test is described as follows: BSK_CASM3C_TissueFactor: BioMAP Diversity Plus: CASM3C Assay for Tissue Factor Biomarker Activity (AID 2283052).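 Also: cell surface tissue factor protein level read by ELISA.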 Conditions: primary human coronary artery smooth muscle cells; actives raise or lower the signal.

Read-out in test [12]: Interferon-gamma inducible Protein 10 (IP10), CXCL10 (gene 3627)
The test is described as follows: BSK_hDFCGF_IP10: BioMAP Diversity Plus: hDFCGF Assay for Interferon-gamma inducible Protein 10 (IP10) Biomarker Activity (AID 2283053). Conditions: primary human foreskin fibroblasts; actives raise or lower the signal. In short, it runs like this:
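Primary foreskin fibroblasts, human; 24 h compound exposure; IP-10 by ELISA; bidirectional fit vs DMSO.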

Read-out in test [13]: Urokinase-type plasminogen activator receptor (uPAR), PLAUR (gene 5329)
The test is described as follows: BSK_CASM3C_uPAR: BioMAP Diversity Plus: CASM3C Assay for Urokinase-type plasminogen activator receptor (uPAR) Biomarker Activity (AID 2283054).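 Also: cell-surface uPAR protein level quantified by ELISA.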 Conditions: primary human coronary artery smooth muscle cells; actives raise or lower the signal.

Read-out in test [14]: Vascular cell adhesion molecule 1 (VCAM1), VCAM1 (gene 7412)
The test is described as follows: BSK_CASM3C_VCAM1: BioMAP Diversity Plus: CASM3C Assay for Vascular cell adhesion molecule 1 (VCAM1) Biomarker Activity (AID 2283055).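 Also: VCAM-1 protein level quantified by ELISA on the cells.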 The settings on record: primary human coronary artery smooth muscle cells; actives raise or lower the signal.

Read-out in test [15]: Collagen III, COL3A1 (gene 1281)
Nature of the test: BSK_hDFCGF_CollagenIII: BioMAP Diversity Plus: hDFCGF Assay for Collagen III Biomarker Activity (AID 2283056). The settings on record: primary human foreskin fibroblasts; actives raise or lower the signal. In short, it runs like this: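 Cells: human foreskin fibroblasts, primary. Dosing followed by 24 h incubation, then ELISA for collagen III. Both increases and decreases scored relative to DMSO.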

Read-out in test [16]: Epidermal growth factor receptor (EGFR), EGFR (gene 1956)
The test is described as follows: BSK_hDFCGF_EGFR: BioMAP Diversity Plus: hDFCGF Assay for Epidermal growth factor receptor (EGFR) Biomarker Activity (AID 2283057). Conditions: primary human foreskin fibroblasts; actives raise or lower the signal. In short, it runs like this: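 hDFCGF system, primary human foreskin fibroblasts; compound 24 h; EGFR measured by ELISA; DMSO = negative control/baseline; bidirectional fitting.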

Read-out in test [17]: Interleukin-8 (IL8), CXCL8 (gene 3576)
The test is described as follows: BSK_hDFCGF_IL8: BioMAP Diversity Plus: hDFCGF Assay for Interleukin-8 (IL8) Biomarker Activity (AID 2283058). The settings on record: primary human foreskin fibroblasts; actives raise or lower the signal. The method in brief:
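IL-8 levels from compound-treated primary human fibroblasts were read by ELISA at 24 h, with DMSO serving as baseline for bidirectional fitting.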

Test [18] in a line: BSK_hDFCGF_Proliferation: Cell Proliferation Assessment in the BioMAP Diversity Plus: hDFCGF Assay (AID 2283059).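 Also: curves fitted for both rise and fall of signal versus DMSO baseline.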 The settings on record: primary human foreskin fibroblasts. The method in brief:
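Total protein read at 560 nm after 0.1% SRB staining of TCA-fixed human skin fibroblasts, […]. Activity is fitted in both directions relative to DMSO as baseline.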

Read-out in test [19]: Macrophage colony-stimulating factor (MCSF), CSF1 (gene 1435)
Nature of the test: BSK_hDFCGF_MCSF: BioMAP Diversity Plus: hDFCGF Assay for Macrophage colony-stimulating factor (MCSF) Biomarker Activity (AID 2283060). Conditions: primary human foreskin fibroblasts; actives raise or lower the signal. In short, it runs like this: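 M-CSF levels, determined by ELISA, are taken at 24 h after dosing human skin fibroblasts. Responses in either direction are fitted with DMSO serving as the baseline.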

The nature of test [20]: BSK_hDFCGF_SRB: Viability Assessment in the BioMAP Diversity Plus: hDFCGF Assay (AID 2283061).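 Also: cells exposed to compound for 24 h before the read.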 Conditions: primary human foreskin fibroblasts. In short, it runs like this:
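Cells were dosed with test chemical, cultured 24 h, fixed with 10% TCA, then stained with 0.1% SRB and read at 560 nm. The fibroblasts were human foreskin primary cells, and DMSO served as baseline.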

Where “and” joins values, the source holds several entries; their conditions need not be identical. Equal entries are not always repeated. Some structures have more than one record in an assay (separate samples or runs), and their calls can disagree. Calls of active or inactive are those of the source. The calls were made as follows: active = hit-call score of the fitted dose curve at least 0.9, where 1 is the maximum; inactive = score below 0.9.

In the case of `c1ccc(-c2ccccc2)cc1`, the outcome in [1], in [2], in [3], in test [4], in [5] and in test [6] was inactive. Further, the outcome in [7], in test [8], in [9], in test [10], in test [11] and in [12] was inactive. The result in [13], in [14], in test [15], in test [16], in test [17] and in test [18] was inactive. Besides, the result in test [19] and in test [20] was inactive.
As for `c1cc2ccc3cccc4ccc(c1)c2c34`, the outcome in [1], in test [2], in test [3], in test [5], in test [6] and in test [7] was inactive. In addition, the outcome in [8], in [9], in test [10], in test [11], in test [12] and in test [13] was inactive. In addition, the result in test [14], in test [15], in test [16], in [17], in test [19] and in test [20] was inactive. Moreover, the AC50 in [4] is 9.87 µM (active); in test [18], 15 µM (active).
For the molecule `Oc1c(Cl)c(Cl)c(Cl)c(Cl)c1Cl`, the AC50 is 2.09 µM (active) in test [1]; 20 µM (active) in test [2]; 26.7 µM (active) in test [6]; 29.6 µM (active) in test [9]; 34.9 µM (active) in test [11]; 10.2 µM (active) and 13.1 µM (active) in [12]. Besides, the AC50 in test [13] was 20 µM (active); in [14], 20 µM (active); in test [15], 2.34 µM (active) and 2.57 µM (active); in [18], 3.11 µM (active) and 8.24 µM (active); in test [20] it was 7.08 µM (active) and 12.4 µM (active). Besides, the result in [1], in [2], in test [3], in test [4], in test [5] and in test [6] was inactive. The result in test [7], in [8], in test [9], in test [10], in test [11] and in test [13] was inactive. The outcome in test [16] and in [17] was inactive.
On to `CC(C)C(=O)OCC(C)(C)C(OC(=O)C(C)C)C(C)C` (stereo not drawn), for which the result in test [1], in test [2], in test [3], in test [4], in test [5] and in [6] was inactive. Also, the outcome in test [7], in test [8], in [9], in [10], in test [11] and in [12] was inactive. The result in test [13], in test [14], in [15], in [16], in [17] and in test [19] was inactive. For the same molecule, the outcome in test [20] was inactive. In addition, the AC50 in [18] was 34.4 µM (active).
Take `O=C(O)C(F)(F)C(F)(F)C(F)(F)C(F)(F)C(F)(F)C(F)(F)C(F)(F)C(F)(F)F`: the outcome in [1], in test [2], in test [3], in test [4], in test [5] and in [6] was inactive. In addition, the outcome in test [7], in [8], in test [9], in [10], in [11] and in test [12] was inactive. The outcome in [13], in [14], in test [15], in test [16], in test [17] and in [19] was inactive. Besides, in test [20], the outcome was inactive. In addition, the AC50 was 7.84 µM (active) in test [11]; 32.4 µM (active) and 43.4 µM (active) in [12]; 7.13 µM (active) in test [15]; 34.2 µM (active) and 20.8 µM (active) and 46.7 µM (active) in [18].

The term AC50 denotes the concentration at which the activity in the assay is half-maximal.
